# Results filed as inconclusive are left out. Active and inactive are the calls of the source. The calls were made as follows: active = hit-call score of the fitted dose curve at least 0.9, where 1 is the maximum; inconclusive = response in the unintended direction; inactive = score below 0.9.
# Assay: Tanguay_ZF_120hpf_CFIN_legacy: (Legacy) Oregon State University Tanguay Lab 120 Hour Post-fertilization zebrafish Assay for Caudal Fin Malformation (AID 2283649)
# In short: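 Dechorionated Tropical 5D wild-type embryos, one per well from 6 hpf, static exposure to 120 hpf at 28C in 0.64% DMSO. Caudal fin malformation scored by brightfield as present/absent; not scored in dead embryos.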
row,SMILES,outcome
1,c1cc2c3c(cccc3c1)CC2,inactive
2,CC(Cc1ccc(OCC(=O)O)cc1)NCC(O)c1csc(C(F)(F)F)n1 (centres undefined),inactive
3,O=P1(N(CCCl)CCCl)NCCCO1 (centres undefined),inactive
4,c1ccc(OP(Oc2ccccc2)Oc2ccccc2)cc1,inactive
5,[N-]=[N+]=[N-],inactive
6,ClC(Cl)c1ccccc1,inactive
7,CCCCc1ccccc1,inactive
8,c1ccc2c(c1)Nc1ccccc1S2,inactive
9,O=C(O)C(Cl)Cl,inactive
10,CCNc1nc(Cl)nc(NC(C)(C)C)n1,inactive
11,ClC(Cl)(Cl)c1ccccc1,inactive
12,Cc1ccc(O)cc1C,inactive
13,CCOc1ccc(C(C)(C)COCc2cccc(Oc3ccccc3)c2)cc1,inactive
14,Nc1ccc2ccccc2c1,inactive
15,Nc1cc2c3c(c1)C(c1ccccc1)=N[C@@H](NC(=O)c1cccnc1)C(=O)N3CC2,inactive
16,CC(C)(C)OOC(C)(C)C,inactive
17,CSC(C)(C)C=NO,inactive
18,COCCOCCO,inactive
19,CC(Cl)(Cl)C(=O)O,inactive
20,CCCCN(CCCC)SN(C)C(=O)Oc1cccc2c1OC(C)(C)C2,inactive
21,OCC1CO1 (centres undefined),inactive
22,O=C(O)C1C(C(=O)O)C2(Cl)C(Cl)=C(Cl)C1(Cl)C2(Cl)Cl (centres undefined),inactive
23,CCOC(=O)c1ccccc1C(=O)OCC,inactive
24,CCOP(=S)(OCC)SCSCC,inactive

# Source: PubChem BioAssay (EPA / NIEHS)
